Screening results as filed in PubChem.
This is a sample that favours compounds with a hit; in the whole collection about 2.4% have one here.
CHT inh: inhibitors of human choline transporter CHT; High affinity choline transporter 1 (Homo sapiens), Q9GZV3; CHT-expressing cells, membrane potential dye, choline response; stronger effect = lower value; B-score at 10 µM; hit rate 0.86% among 310,000; AID 488975, 2010;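 active = B-score over 3 SD under the library average, and starting fluorescence ratio not unusually high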;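 also: choline stimulus applied at its EC90 after an EC20 pre-addition; B-score computed on integrated fluorescence ratio after choline addition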
ANO1 block: TMEM16A chloride channel inhibitors, primary screen, cell-based, HTS; Anoctamin-1 (Mus musculus), Q8BHY3; HEK293 TMEM16A/YFP iodide influx fluorescence, ionomycin; normalized B-score (activity score, 25-100; higher = stronger inhibition) at 10 µM; hit rate 1.2% among 310,000;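 active = ratio plate-corrected score three or more library SD toward inhibition, starting fluorescence score within five deviations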;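 also: score derived from kinetic fluorescence span divided by baseline fluorescence per well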
CHT allo act: CHT positive allosteric modulators, primary screen, cell-based, membrane potential dye, choline EC20; hit rate 0.49% among 310,000; CHT-expressing cells; stronger effect = higher value; LV-AA mutant CHT in HEK293 cells; B-score at 10 µM; AID 488977, 2010; High affinity choline transporter 1 (Homo sapiens), Q9GZV3;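 active = initial fluorescence not abnormally high and integrated response B-score, plate-corrected, over 3 SD above library mean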
ANO1 activ: TMEM16A chloride channel activators or potentiators, primary screen, cell-based, HTS. Anoctamin-1 (Mus musculus), Q8BHY3. HEK293 TMEM16A/YFP-H148Q/I152L, iodide quench fluorescence; stronger effect = lower value. B-score at 10 µM. hit rate 0.3% among 340,000;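 active = fluorescence-ratio B-score plate-corrected deviation score at least 3 library SD below zero, with starting fluorescence score within 5 deviations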;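 also: channel opened by trigger with iodide after compound preincubation; score built on the fluorescence ratio of max minus min over baseline; more negative score means more quench and so TMEM16A activation or potentiation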
TMEM16A reconf: TMEM16A chloride channel inhibitors, confirmation, cell-based, re-confirmation; shares compounds with ANO1 block; HEK293 TMEM16A/YFP-H148Q, iodide quench fluorescence; ionomycin added to raise cell calcium; inhibition, % at 10 µM; hit rate 39% among 2,300;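 active = mean duplicate percent inhibition, scaled so buffer wells are 0 and the reference blocker 100, over three buffer SD above buffer mean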
HEK293 Ca mobil: calcium mobilization in TMEM16A/YFP HEK293 cells, confirmation, counter-screen for TMEM16A inhibitor project; AID 652231, 2013; hit rate 2% among 2,300; Fluo4 calcium mobilization; calcium response (% of ionomycin), % at 10 µM; shares compounds with ANO1 block;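 active = duplicate-averaged calcium signal over 20% of the ionomycin maximum, relative to buffer baseline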;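 also: each well's signal is peak minus trough fluorescence divided by its pre-addition baseline; 0% = buffer wells and 100% = ionomycin wells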
YFP-HEK293 quench: iodide YFP quench changes in parental YFP-HEK293, counter-screen for TMEM16A inhibitor project, cell-based | shares compounds with ANO1 block | ionomycin | YFP ratio F(max-min)/F0 at 10 µM | 2,300 tested, under 10 active;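 active = yellow fluorescent protein signal ratio exceeding the buffer control mean by over 5 SD of those controls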;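 also: ratio is mean of duplicate wells from kinetic YFP trace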
ClC-1 inh: ClC-1 chloride channel inhibition, selectivity assay for TMEM16A inhibitor project, cell-based, voltage-dependent ClC-1; shares compounds with ANO1 block; CHO ClC-1-YFP, iodide influx fluorescence quench; iodide control reads 0, buffer control 100; ratio percent, % at 10 µM; 2,300 tested, under 10 active; AID 652236, 2013;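 active = duplicate-mean ratio percent above the mean of iodide-only control wells, which defines zero, plus 5 of their SD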;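 also: higher percent means stronger block of ClC-1 iodide influx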
Target sequence (P35524 whole entry, looked up): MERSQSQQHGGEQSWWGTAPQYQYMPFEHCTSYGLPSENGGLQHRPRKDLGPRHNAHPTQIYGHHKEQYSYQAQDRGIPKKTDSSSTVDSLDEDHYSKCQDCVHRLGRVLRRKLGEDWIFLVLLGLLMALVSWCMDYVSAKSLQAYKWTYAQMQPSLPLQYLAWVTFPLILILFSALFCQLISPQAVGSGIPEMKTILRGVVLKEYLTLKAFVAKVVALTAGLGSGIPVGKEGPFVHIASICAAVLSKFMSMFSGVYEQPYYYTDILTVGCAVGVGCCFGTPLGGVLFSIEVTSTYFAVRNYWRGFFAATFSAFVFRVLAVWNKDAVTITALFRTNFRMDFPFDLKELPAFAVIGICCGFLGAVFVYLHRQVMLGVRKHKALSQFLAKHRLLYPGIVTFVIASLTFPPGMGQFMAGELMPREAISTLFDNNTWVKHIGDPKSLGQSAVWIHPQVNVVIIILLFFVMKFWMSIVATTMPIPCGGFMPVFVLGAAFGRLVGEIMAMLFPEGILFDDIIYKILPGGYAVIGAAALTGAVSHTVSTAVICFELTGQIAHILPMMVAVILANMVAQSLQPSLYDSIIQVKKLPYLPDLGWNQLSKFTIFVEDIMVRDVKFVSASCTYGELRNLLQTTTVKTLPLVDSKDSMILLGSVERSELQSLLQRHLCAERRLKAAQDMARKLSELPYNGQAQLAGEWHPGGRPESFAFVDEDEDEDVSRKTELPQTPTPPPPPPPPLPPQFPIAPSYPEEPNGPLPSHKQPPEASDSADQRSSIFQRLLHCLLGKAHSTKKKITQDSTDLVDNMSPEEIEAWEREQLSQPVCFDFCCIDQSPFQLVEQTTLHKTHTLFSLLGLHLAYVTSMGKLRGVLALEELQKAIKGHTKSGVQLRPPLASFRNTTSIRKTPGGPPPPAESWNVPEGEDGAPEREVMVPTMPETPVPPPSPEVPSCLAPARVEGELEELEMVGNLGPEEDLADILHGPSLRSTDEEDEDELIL
* hit, by the source's call; i = inactive; x = no result given.

SMILES | CHT inh | ANO1 block | CHT allo act | ANO1 activ | TMEM16A reconf | HEK293 Ca mobil | YFP-HEK293 quench | ClC-1 inh
O=[N+]([O-])c1ccc(N2CCCC(C(F)(F)F)C2)c2ccncc12 (stereo not drawn) | i | 100* | i | i | 19.5%* | i | -0.876 | -24.0
COC(=O)C1=C(c2ccccc2OCc2ccccc2)C[C@@H]2CC[C@H]1N2C(=O)NCc1cccc(C(F)(F)F)c1 | x | x | x | i | x | x | x | x
CCOc1ccc(-n2c(O)c(C=Nc3ccc(N(CC)CC)cc3)c(=O)[nH]c2=O)cc1 | i | i | i | i | 28.0%* | i | -0.675 | -10.5
O=[N+]([O-])c1ccc(N2CCNCC2)cc1N1CCCCC1 | i | i | i | i | x | x | x | x
Cc1cc2c(C(F)(F)F)cc(=O)oc2c2c1NCCC2 | i | i | i | i | 18.0%* | 30.0%* | -0.942 | -3.5
O=c1[nH]c(=O)n(CCC2=CCCCC2)c(O)c1C=NC1CCN(Cc2ccccc2)CC1 | i | 25* | i | i | i | i | -0.961 | -7.0
CCN1C[C@]2(C)CC[C@H](OC)[C@]34C2[C@H](OC(C)=O)[C@@]2(OCO[C@@]25C[C@H](OC)[C@H]2C[C@]3(O)C5[C@H]2OC)[C@@H]14 | i | i | i | i | x | x | x | x
CC(C)(C)C(=O)C(Oc1ccc(Cl)cc1)n1cncn1 (stereo not drawn) | x | x | x | i | x | x | x | x
O=[N+]([O-])c1ccc(C(c2ccc([N+](=O)[O-])cc2)c2ccc([N+](=O)[O-])cc2)cc1 | x | x | x | i | x | x | x | x
